Screens as filed in PubChem.
Sampled rows, rich in hits. Any-hit rate of the full collection: about 11%.
ALDH1A1 inh = qHTS Assay for Inhibitors of Aldehyde Dehydrogenase 1 (ALDH1A1); Purified ALDH1A1, NADH fluorescence, propionaldehyde substrate; AID 1030, 2008; Potency, µM (doses to about 75.3 µM), for inactives: at the top dose activity, negative = inhibition, usual class: inhibitors; hit rate 7.3% among 220,000; Aldehyde dehydrogenase 1A1 (Homo sapiens), P00352; active = well fitted inhibition curve with a large enough effect, not every such curve was filed as active; inconclusive = small, poorly fitted or top-dose-only effect, or another doubt; inactive = no such curve, though single readings can be large or run the other way;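 also: potency is read from the fitted curve at half-maximal effect; plate controls were no enzyme wells and a reference inhibitor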
ALOX12 inhib = qHTS Assay for Inhibitors of 12-hLO (12-human lipoxygenase) | Polyunsaturated fatty acid lipoxygenase ALOX12 (Homo sapiens), P18054 | purified 12-hLO, xylenol orange hydroperoxide absorbance | Potency, µM (highest dose often 57.1 µM), for the others: at the highest dose activity change, negative = inhibition, most hits filed as inhibitors | hit rate 0.12% among 150,000; also: potency is read from the fitted curve at half-maximal effect; nearly all actives have a fitted effect of over 55% in size
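Purified human 12hLO (150 nM), preincubated 15 min with compound, then 40 uM arachidonic acid for 30 min, room temperature, Hepes pH 7.0 with 0.01% Triton X-100. Hydroperoxide detected by ferrous iron/xylenol orange; 573/405 nm absorbance ratio gives reaction progress.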
IMPase cell inh = qHTS Assay for Identifying the Cell-Membrane Permeable IMPase Inhibitors; Inositol monophosphatase 1 (Rattus norvegicus), P97697; CHO-M1 cells, IP1 accumulation, HTRF TR-FRET ratio; inhibition (IP1 accumulation), % at 46.1 µM; 120,000 tested, under 10 active; AID 901, 2007; active = well fitted curve in the direction sought with a large enough effect in the signal ratio, not every such curve was filed as active; inconclusive = small, poorly fitted or top-dose-only effect, or a change in a side signal; inactive = no such curve, though single readings can be large or run the other way; the % refers to the signal ratio;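 also: cells stimulated with carbachol in lithium chloride buffer; plate controls were DMSO basal wells for no effect and reference inhibitor wells for full effect; higher means more IMPase inhibition seen as more IP1 and lower FRET ratio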
Target sequence (P97697 whole entry, looked up): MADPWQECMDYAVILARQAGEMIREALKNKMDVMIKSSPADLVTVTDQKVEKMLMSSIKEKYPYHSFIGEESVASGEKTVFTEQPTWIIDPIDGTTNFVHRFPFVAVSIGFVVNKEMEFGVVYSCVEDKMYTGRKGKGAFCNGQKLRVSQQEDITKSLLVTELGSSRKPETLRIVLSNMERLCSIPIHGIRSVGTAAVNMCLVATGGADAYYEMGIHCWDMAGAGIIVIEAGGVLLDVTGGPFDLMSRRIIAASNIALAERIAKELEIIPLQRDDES
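CHO-M1, 2000 cells/well, cultured 16–30 h; cpd up to 46 uM; carbachol (50 uM solution, stimulation buffer w/ 50 mM LiCl, pH 7.4), 30 min 37C; IP-One TR-FRET, 10 min RT; Ex 320/Em 665, 620; Hill-fit AC50.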
HPGD block = qHTS Assay for Inhibitors of HPGD (15-Hydroxyprostaglandin Dehydrogenase). 15-hydroxyprostaglandin dehydrogenase [NAD(+)] (Homo sapiens), P15428. purified HPGD, NADH fluorescence kinetic, PGE2 substrate. Potency, µM, for the others: at the highest dose activity change, negative = inhibition, hits mostly inhibitors. hit rate 4.3% among 150,000; active = well fitted inhibition curve with a large enough effect, not every such curve was filed as active; inconclusive = small, poorly fitted or top-dose-only effect, or another doubt; inactive = no such curve, though single readings can be large or run the other way; also: potency is read from the fitted curve at half-maximal effect
Target sequence (P15428 whole entry, looked up): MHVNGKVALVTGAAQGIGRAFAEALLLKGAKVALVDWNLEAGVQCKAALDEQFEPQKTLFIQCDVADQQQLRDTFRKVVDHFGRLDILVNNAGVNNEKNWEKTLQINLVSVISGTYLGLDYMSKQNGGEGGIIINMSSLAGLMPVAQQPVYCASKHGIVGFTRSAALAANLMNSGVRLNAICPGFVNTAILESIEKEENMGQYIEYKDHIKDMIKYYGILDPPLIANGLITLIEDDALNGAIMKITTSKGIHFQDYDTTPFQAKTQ
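NADH formation kinetics: reaction with 30 uM PGE2 and 1 mM NAD+ (final), 20 nM enzyme, Tris-HCl pH 8 with Tween 20, after 15 min compound preincubation at room temperature. Fluorescence change, last versus first of five reads.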
IMPase Li cell = qHTS Assay for Identifying the Cell-Membrane Permeable IMPase Inhibitors: Potentiation with Lithium; CHO-M1 cells, IP1 TR-FRET (IP-One), carbachol + lithium; Potency, µM (series often up to 59.4 µM), for the others: top-dose activity, negative = IMPase inhibition, most hits filed as inhibitors; hit rate 0.35% among 210,000; AID 1457, 2008;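 also: IP1 builds up when IMPase is blocked and the TR-FRET signal falls; potency is read from the fitted curve at half-maximal effect; plate controls were basal vehicle for no effect and high inhibitor control for full effect; nearly all actives have a fitted effect of over 50% in size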
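Concentration–response in CHO-M1 cells, lithium-potentiated; 30 min at 37C. IP1 detected by competitive TR-FRET after 10 min lysis at RT. Hill-fitted AC50.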
PNC inhibitor = High Content Assay for Compounds that inhibit the Assembly of the Perinucleolar Compartment; PC3M PTB-GFP, PNC prevalence imaging, 16 h; stronger effect = lower value; activity change (PNC), negative = inhibition, % at 10 µM; hit rate 3.1% among 140,000; AID 2417, 2010;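 active = readout at or below -70, meaning at least 70% loss of cells showing the perinucleolar compartment, a nuclear body marking cancer cells; inconclusive = readout between -30 and a set limit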;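 also: plate controls were DMSO wells for no effect and camptothecin positive control wells for full effect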
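Read-out is percentage of cells bearing a perinucleolar compartment, from automated 20x imaging of fixed, Hoechst-stained PC3M PTB-GFP cells. Cells were seeded 4 h, then exposed 16 h to compound (23 nl of library stock) in duplicate plates.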
Active calls of the source: *; i = inactive; ? = inconclusive; . = no result shown; [ ] = another dose, or the depositor's remark. Unless noted, calls follow the shape of the dose curve; as a rule, active = well fitted curve in the direction sought with a large enough effect; inconclusive = small, poorly fitted or top-dose-only effect, or another doubt; inactive = no such curve, though single readings can be large; an effect the other way counts as inactive or inconclusive. Unless noted, % is scaled to controls: 0 for no effect and ±100 for the full control effect.

SMILES	ALDH1A1 inh	ALOX12 inhib	IMPase cell inh	HPGD block	IMPase Li cell	PNC inhibitor
Cc1ccc(-c2nn(CC(=O)NCCN3CCOCC3)c(=O)c3ccccc23)cc1	1%	5%	-6	-5%	17%[38.3 µM]	-10
COc1cc2c(cc1OC)C(C(C(=O)N(CCc1ccc(OC)c(OC)c1OC)CCc1ccc(OC)c(OC)c1OC)c1ccccc1)=NCC2 (stereo unspecified)	?	-2%[0.00818 µM]	.	-29%	12%	.
COc1c2c(nc3occc13)C(CC=C(C)C)(OC)C(OC(C)=O)CC2 (stereo unspecified)	-11%	1%	7	5%	16%	-14
O=c1cnc2cnc(Nc3ccccc3)nc2n1C[C@H]1CCCO1	-2%	1%	.	-10%	-2%	.
COC(=O)c1ccccc1NC(=O)CNc1cc(Cl)ccc1N1CCOCC1	32µM*	-10%	7	-24%	16%[38.3 µM]	-29
Cc1ccc(SCc2[nH]nc3c2C2(CCSCC2)C(C#N)=C(N)O3)cc1	10µM*	-30%	6	-14%	46%[38.3 µM]	-2
CC1CCc2c(sc(NC(=O)CN3CCN(C(=O)c4ccco4)CC3)c2C#N)C1 (stereo unspecified)	?	-8%	0	-28%	-13%[38.3 µM]	-117*
COc1cc2c(=O)n(Cc3ccco3)c(=O)n(CC(=O)c3cccc(Br)c3)c2cc1OC	1.1µM*	1%	3	-6%	?	?
Cc1cccc(N2CCN(Cc3ccoc3)CC2)c1C	25µM*	-3%	-4	14µM*	-1%[38.3 µM]	3
CCOC(=O)C1CCN(C(=O)COc2ccc(N(C)S(=O)(=O)c3ccc(C)cc3)cc2)CC1	18µM*	.	.	.	21%	.
C=CCn1c(-c2cccc(Cl)c2)n[nH]c1=S	11µM*	-9%	-22	?	8.9µM*	?
O=C(COC(=O)Cc1cn2ccsc2n1)NCc1ccc2c(c1)OCO2	?	-9%	-11	14µM*	-2%[38.3 µM]	15
CC1Cc2c(-c3ccccc3)nc3c(c2CO1)CN(CCOc1ccccc1)CC3 (stereo unspecified)	-5%[13.5 µM]	.	.	.	.	.
Cc1c(N=Cc2ccncc2)c(=O)n(-c2ccccc2)n1C	?	1%	-4	-13%	-11%	-9
O=C(N/C=C/c1ccccc1)Nc1ccc(Cl)cc1	?	-21%	-4	-15%	9%[38.3 µM]	17
Cc1ccccc1C(=O)Nc1cccc(-c2ccc3nncn3n2)c1	14µM*	.	.	.	2%	.
CC1(C)CC(=O)C(C=Nc2ccc(O)c(N=CC3=C(O)CC(C)(C)CC3=O)c2)=C(O)C1	1.1µM*	.	.	.	2%	.
O=C1N/C(=C/c2ccc(Br)s2)C(=O)N1c1ccccc1	-2%	.	.	.	-5%	.
Cn1c(=O)c2c(ncn2CC(=O)Nc2cc(Cl)c(Cl)cc2Cl)n(C)c1=O	15%	0%	4	-9%	-8%[38.3 µM]	?
COc1cccc(NC(=O)C2CC(=O)n3cnnc3S2)c1 (stereo unspecified)	0.71µM*	-12%	0	16µM*	-11%[38.3 µM]	9
CN(C)Cc1ccccc1-c1nc(NC2CC2)c2ccccc2n1	20%	.	.	.	11%	.
CN(C)CCCO[C@H]1C([C@H](O)CO)O[C@@H]2OC(C)(C)O[C@@H]21 (stereo partly specified)	4%	.	.	-10%	-1%	.
COCCOC(=O)c1c(C)nc(SCC(=O)Nc2ccc(OC)cc2)c(C#N)c1-c1ccco1	?	8%	5	-18%	15%[38.3 µM]	-111*
S=C(NCc1ccccc1)NCc1ccc(CNC(=S)NCc2ccccc2)cc1	-9%	?	.	-20%	-1%	?
CC1CCN(Cc2c(O)ccc3c2O/C(=C\c2ccco2)C3=O)CC1	25µM*	-10%	.	-18%	2%	37
SMILES	ALDH1A1 inh	ALOX12 inhib	IMPase cell inh	HPGD block	IMPase Li cell	PNC inhibitor
CC12CCC(=O)N1C(C(=O)OCC(=O)Nc1sccc1C#N)CS2 (stereo unspecified)	-15%	-1%	4	-9%	0%[38.3 µM]	11
O=C(CN1CCCCC1)Nc1cccc(Oc2ccccc2)c1	7%	-4%	5	28µM*	42%[38.3 µM]	-106*
COc1cc(C2C(C(C)=O)=C(O)C(=O)N2CCN(C)C)ccc1O (stereo unspecified)	5%	-6%	2	-6%	4%[38.3 µM]	-21
NC(=O)[C@@H]1CCCN1Cc1ccc2c(c1)OCO2	6%[13.5 µM]	-3%[11.4 µM]	.	-4%	-8%	.
CC(C)CCn1cnc2c(sc3nc4c(cc32)CSC(C)(C)C4)c1=O	1.8µM*	-2%	-8	-10%	2%	?
Nc1nonc1-c1nc2ccccc2n1Cc1c(Cl)cccc1Cl	.	.	4	.	.	.
CCCOc1ccc(/C=C2\SC(=S)N(CC3CCCO3)C2=O)cc1 (stereo unspecified)	6.3µM*	3%	.	-7%	16%	26
CCOC(=O)NCc1ccc(CNC(=O)OCC)cc1	9%	0%	1	-1%	-1%[38.3 µM]	0
CC(=O)N1CCN(C(=S)c2ccc(Cl)cc2)CC1	18µM*	-4%	-5	25µM*	-6%	96
Cn1cc(C(=O)NC2CCCCC2)c(=O)c2cc(S(=O)(=O)N3CCCC3)ccc21	?	-3%	6	-11%	15%[38.3 µM]	-23
CN(C)CCCn1c(SCC(=O)Nc2sc3c(c2C#N)CCCC3)nnc1-c1ccncc1	7.1µM*	-8%	6	6%	23%[38.3 µM]	28
O=C(c1ccco1)N1CCN(C2CC(=O)N(c3ccccc3)C2=O)CC1 (stereo unspecified)	20µM*	8%	-1	-12%	23%[38.3 µM]	-22
CCCCN(CCCNc1ncnc2nc[nH]c12)c1ccccc1	-2%	-1%	-5	-5%	9%	31
CC1(OC(=O)c2cnc3ccccc3n2)C(=O)C=C2C=C3CCCN3C=C2C1=O (stereo unspecified)	0%[13.5 µM]	1%[11.4 µM]	.	-9%	-1%	.
Cc1cc(C2=NNC(=NC3CC3)SC2)c(C)n1Cc1ccco1	20µM*	-2%	-3	-22%	19%	-27
COC(=O)c1cccc(NC(=O)c2ccc3c(c2)C(=O)N(CC2CCCO2)C3=O)c1 (stereo unspecified)	1.4µM*	-3%	-1	-8%	18%[38.3 µM]	?
CCC(=O)Nc1cc(-c2nn(C)c(=O)c3ccccc23)ccc1N1CCOCC1	?	10%	7	-12%	19%[38.3 µM]	19
Cc1cc(OCC(=O)Nc2ccc(C(=O)OC3CCCCC3)cc2)cc(C)c1Cl	.	.	-3	.	.	.
CC(=O)N/C(=C\c1ccc(C)cc1)C(=O)O	-12%	.	.	.	-7%	.
COC(=O)CC1C2(C)CC34OC5(C)O[C@@]6(C7/C(=C(/OC)C(C)C)C(=O)OC(c8ccoc8)[C@@]7(C)C(OC(=O)C(C)C)C(OC)[C@]6(O5)[C@@]13C)C(OC)[C@]4(OC)C2OC(C)=O (stereo partly specified)	3%	-5%	.	-9%	10%	.
COc1ccc(-c2coc3cc(O)ccc3c2=O)c(O)c1O	8.9µM*	-3%	.	7.1µM*	12%	.
CCOC(=O)Cn1c(=O)oc2cc(S(=O)(=O)Nc3ccc(N(CC)CC)cc3C)ccc21	?	-5%	3	28µM*	22%[38.3 µM]	9
Cc1cccc(-n2c(C)cc(C(=O)NC3CCCCC3)c2C)c1	1%	-15%	-4	0.71µM*	8%	?
S=C(N/N=C/c1cccs1)NC1CC2CCC1C2 (stereo unspecified)	18µM*	.	.	.	.	.
Cc1cc(C(=O)CN2C(=O)NC3(CCCc4ccccc43)C2=O)c(C)n1Cc1ccccc1 (stereo unspecified)	?	-2%	5	-24%	-2%[38.3 µM]	16
